Compound activity (PubChem)
Mito fusion yeast – inhibitors of mitochondrial division or activators of mitochondrial fusion; actives 0.23% (n = 320,000); S. cerevisiae fusion-defective mutant growth rescue, CellTiterGlo 48 h; Potency, µM (doses to about 46.1 µM), usual class: activators; note: nearly all actives have a fitted effect of over 45% in size
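Growth-rescue viability read-out: after 48 h at the non-permissive 37C in glycerol/ethanol YPEG, yeast mitochondrial fusion mutants are measured by CellTiterGlo luminescence; compounds (23 nl pinned per well) restoring growth score as division inhibitors or fusion activators.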
Abeta yeast res – restores growth of yeast expressing A-beta42 peptide; yeast expressing A-beta42, growth rescue, OD600, 48 h; response scale: 0% DMSO, 100% iron-clioquinol control; actives 0.063% (n = 410,000); Potency, µM (doses to about 46.1 µM), actives largely listed as activators; note: nearly all actives have a fitted effect of over 55% in size
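Yeast A-beta toxicity model in growth medium with pinned compounds, 48 h at 30 C; growth read as absorbance at 600 nm. Normalized to FeCl3/clioquinol equimolar mix (positive) and DMSO (negative).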
TDP43 rescue – inhibitors of TDP-43 toxicity in yeast | Potency, µM (highest dose often 46.1 µM), actives largely listed as activators | TDP-43 expressing yeast growth rescue, BacTiter-Glo, 24 h | actives 1.8% (n = 410,000) | AID 652104; note: nearly all actives have a fitted effect of over 50% in size
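In this qHTS, compounds that restore growth of yeast expressing TDP-43 appear as activators. Cells (OD600=0.02, galactose medium, raffinose-pregrown) are incubated with compound 24 hr at 30 deg C and growth is quantified by BacTiter-Glo.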
aSyn yeast inh – inhibitors of alpha-synuclein toxicity in yeast | Yeast expressing alpha-synuclein, growth rescue, BacTiter-Glo, 24 h | Potency, µM (doses to about 46.1 µM), hits mostly activators | actives 0.14% (n = 370,000) | AID 652106; note: nearly all actives have a fitted effect of over 65% in size
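Rescue of yeast growth: cells expressing toxic alpha-synuclein, induced in galactose at OD600 0.02, incubated with compound 24 h at 30 C. ATP luminescence quantified growth; inhibitors of toxicity appear as activators.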
FUS suppressor – FUS proteinopathy suppression in yeast. S. cerevisiae FUS-expressing, growth rescue, OD600, 24 h. Potency, µM (highest dose often 76.6 µM), hits mostly activators. actives 0.24% (n = 390,000). AID 1347120; note: nearly all actives have a fitted effect of over 55% in size
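Compound concentration series was pinned onto galactose-induced FUS-expressing yeast seeded at OD 0.005. Plates sat 24hr at 30C; absorbance at 600 nm gave growth. DMSO served as background control.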
A number is an active result; – = inactive; ? = inconclusive; · = no result shown. Hits are enriched below; roughly 2.2% of the tested compounds scored in any of these assays. Calls come from the whole dose curve; as a rule, active = well fitted curve in the direction sought with a large enough effect; inconclusive = small, poorly fitted or top-dose-only effect, or another doubt; inactive = no such curve, though single readings can be large; an effect the other way counts as inactive or inconclusive.

SMILES | Mito fusion yeast | Abeta yeast res | TDP43 rescue | aSyn yeast inh | FUS suppressor
O=C(O)c1[nH]c2ccc([N+](=O)[O-])cc2c1-c1ccccc1 | – | ? | – | – | –
Cn1nnc(NC(=S)NC(=O)c2ccc3ccccc3c2)n1 | · | – | ? | – | –
O=C(CCC1CCCCC1)Nc1ccccc1-c1ccccc1 | – | – | 14µM | – | –
CC(C)C(NS(=O)(=O)c1ccc2c(c1)oc(=O)n2C)C(=O)N1CCN(c2cccc(Cl)c2)CC1 (configuration not stated) | · | – | – | · | ?
Cc1cc(C)n2c(NC3CCCCC3)c(-c3cccnc3)nc2n1 | · | – | – | – | –
CCc1nc2ccc(C(=O)Nc3cccc(NS(C)(=O)=O)c3)cn2c1N(C)CCCc1ccccc1 | · | – | – | – | –
Nc1c(-c2nc(-c3ccccc3)cs2)c2ccccn2c1C(=O)c1ccc2c(c1)OCO2 | · | – | – | · | –
COc1ccc2c(c1)CC[C@@H]1[C@@H]2CC[C@]2(C)[C@@H](C(C)=O)C[C@@H]12 | – | – | – | – | –
Cc1cc(C)nc(N(C#N)Cc2ccc(Br)cc2)n1 | ? | – | 14µM | – | –
NC1=C(Br)C(=O)c2ncccc2C1=O | · | – | 11µM | – | ·
c1ccc(CNc2ncnc3sc4c(c23)CCCC4)nc1 | – | – | 12.6µM | – | –
COc1ccc(CNC(=O)c2ccc3c(c2)N=C(C)c2c(C)ccc(C)c2S3)cc1 | · | – | 12.6µM | – | ?
COc1ccc2c(c1)c(=O)c(S(=O)(=O)c1ccc(C)c(C)c1)cn2CC(=O)Nc1ccccc1 | · | – | – | · | 13µM
COc1ccccc1N1CCN(C(=O)c2ccc(-c3ccccc3)cc2)CC1 | – | – | 18µM | – | –
COc1cc(C2c3c(-c4cc(C)cc(C)c4O)n[nH]c3C(=O)N2CCCO)cc(OC)c1OC (configuration not stated) | – | – | – | – | –
Cc1cccc(OCCCCn2c(C3CC(=O)N(c4ccc(C)cc4C)C3)nc3ccccc32)c1 (configuration not stated) | · | – | 31.6µM | · | ?
COc1ccc(OC)c(NC(=O)COC(=O)c2nc(Cl)ccc2Cl)c1 | – | – | – | – | –
Cc1cc(SCC(=O)N/N=C/c2ccc(O)c(O)c2O)c(C)cc1Br | – | – | – | 16µM | ·
COc1ccc(-c2cc(OC(=O)c3ccccc3C)c3c(C)oc(C)c3c(=O)c2)cc1 | · | – | – | · | –
O=C(C[n+]1ccccc1Br)c1ccc2c(c1)CCCC2 | · | · | · | – | ·
O=CNc1cc(-c2cccc(F)c2)cn2c(-c3ccc(F)cc3)cnc12 | · | – | 17.8µM | – | –
CCC(C)c1ccc(NC(=S)NCCn2cc(Cl)cn2)cc1 (configuration not stated) | – | – | – | – | –
CCN(CC)C1=N/C(=C\c2ccc(OC)cc2)C(=O)N1c1ccccc1 | – | – | 22.4µM | – | –
COc1ccc(N2CCN(C(c3nnnn3C3CCCC3)C(C)C)CC2)cc1 (configuration not stated) | 12.6µM | – | – | – | –
O=C1c2nccnc2C(=O)N1Cc1ccccc1 | · | – | – | 13µM | ·
SMILES | Mito fusion yeast | Abeta yeast res | TDP43 rescue | aSyn yeast inh | FUS suppressor
Oc1cccc(Nc2nc(-c3ccccc3)nc3ccccc23)c1 | – | – | – | – | –
Cc1ccc2nc(SCc3nc(-c4ccccc4C)no3)[nH]c2c1 | · | – | ? | · | –
COC(=O)c1ccc(NC(=O)N2CCN(c3nnc(C)c4c(C)n(-c5ccccc5)nc34)CC2)cc1 | · | – | – | · | –
CC1CCN(C(=O)CSc2nc3ccccc3s2)CC1 | – | – | ? | – | ·
CCN(CC)c1ccc(NC(=O)CSc2nc3ccccc3c(=O)n2-c2cc(S(=O)(=O)N(C)C)ccc2C)cc1 | – | – | – | – | 35µM
Cc1ccc(NC(=O)Cn2c(=O)n(Cc3ccccc3)c(=O)c3sc4ccccc4c32)cc1 | · | – | – | · | –
COC(=O)c1ccccc1NC(=O)CN1C(=O)COc2ccc(Cl)cc21 | · | – | 12.6µM | · | –
O=C(NC1=NCCS1)c1cc(-c2cccc(Br)c2)nc2ccccc12 | – | – | 22.4µM | – | ·
Cc1cc(OCc2cc(C(=O)NC(C)c3cnn(C)c3)no2)cc(C)c1Cl (configuration not stated) | · | – | 32µM | ? | –
COCCN1Cc2cccc(C(=O)Nc3ccc(C)c(F)c3)c2C1=O | · | – | 13µM | · | –
